Results filed as inconclusive are left out. Activity calls are given as the source filed them. Unless noted, calls follow the shape of the dose curve; as a rule, active = well fitted curve in the direction sought with a large enough effect; inconclusive = small, poorly fitted or top-dose-only effect, or another doubt; inactive = no such curve, though single readings can be large; an effect the other way counts as inactive or inconclusive.
Columns and labels:
[1] = Cell Viability - H-4-II-E (AID 543);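 also: cells exposed to compound for 40 hours; % is scaled to controls: 0 for no effect and ±100 for the full control effect; nearly all actives have a fitted effect of over 35% in size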
Summary of the method: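 Cells seeded at 1500 per well and rested 5 hr; compounds added; 40 hr incubation at 37 °C; CellTiter-Glo added, 20 min at room temperature; luminescence read. Hill-equation fits gave AC50.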

[2] = Cell Viability - SH-SY5Y (AID 544); conditions: SH-SY5Y neuroblastoma cell viability; viability change, negative = cytotoxic: at 92.2 µM (top of the series);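 also: cells exposed to compound for 40 hours; nearly all actives have a fitted effect of over 55% in size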
Summary of the method: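 Cells were plated at 1500 per well and allowed 5 hr at 37 °C. Compounds were added across a concentration range and incubated 40 hr at 37 °C. CellTiter-Glo was added for 20 min at room temperature before luminescence reading.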

[3] = Cell Viability - Renal Proximal Tubule (AID 545);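 also: cells exposed to compound for 40 hours; nearly all actives have a fitted effect of over 40% in size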
Summary of the method: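 Rat kidney proximal tubule cells, freshly isolated; 1000 cells/well, 5 hr settle, compound 40 hr 37 °C. CellTiter-Glo 20 min RT, luminescence read. AC50 by standard Hill fit.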

[4] = Cellular Toxicity (caspase-3) Hek293 (AID 664); conditions: HEK293 caspase-3 activation, DMSO = 0%, 100 µM tamoxifen = 100%; at 92.2 µM (top of the series);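 also: cells exposed to compound for 16 h at 37 °C before readout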
Summary of the method: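 qHTS, HEK293 (human embryonic kidney), 16 h cpd exposure in complete medium. Caspase-3/7 activation = luminescence increase; normalized to DMSO/100 uM tamoxifen; Hill-fit AC50.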

[5] = Cell Viability - LYMP2-003 (AID 965);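 also: cells exposed to compounds for 24 h before reading; 0% = DMSO only and full effect = 92 µM tetraoctylammonium bromide; nearly all actives have a fitted effect of over 50% in size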
Summary of the method: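 CellTiter-Glo luminescence (cellular ATP) after 24 h compound exposure at 37 C in complete medium; 2500 cells/well, 5 h settling beforehand. Concentration-response fitted to standard Hill equation for AC50. Tetraoctylammonium bromide served as positive control.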

[6] = Cell Viability - LYMP2-009 (AID 968);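 also: 0% = DMSO alone and the full-kill end = tetraoctylammonium bromide at 92 µM; nearly all actives have a fitted effect of over 55% in size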
[7] = Cell Viability - LYMP2-013 (AID 970);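 also: 0% = DMSO only and full inhibition = tetraoctylammonium bromide control; nearly all actives have a fitted effect of over 55% in size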
Summary of the method: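 Cytotoxicity is scored as a concentration-dependent drop in intracellular ATP in human lymphoblastoid cells after 24 hr compound exposure at 37 C. ATP is quantified by luciferase luminescence, and AC50 values come from Hill-equation modeling.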

[8] = Cell Viability - LYMP2-019 (AID 973);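 also: 0% = DMSO alone and full effect = 92 µM tetraoctylammonium bromide; nearly all actives have a fitted effect of over 55% in size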
Summary of the method: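 Cytotoxicity is scored as a concentration-dependent drop in cellular ATP after cells (2500/well) receive compound for 24 hr at 37 C. Tetraoctylammonium bromide serves as positive control.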

[9] = Cell Viability - LYMP2-025 (AID 976);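 also: plate controls were DMSO only for no effect and tetraoctylammonium bromide control for full effect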
Summary of the method: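 Acute cytotoxicity is scored as a concentration-dependent fall in intracellular ATP, measured by luciferase luminescence, in human lymphoblastoid LYMP2-025 cells exposed to compound for 24 hours at 37 C. AC50 values come from standard Hill fits.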

[10] = Cell Viability - LYMP2-002 (AID 977);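 also: plate controls were DMSO only for no effect and 92 µM tetraoctylammonium bromide for full effect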
Summary of the method: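 In this qHTS viability screen, 2500 human lymphoblastoid cells per well receive compound for 24 hr at 37 C, and luciferase-based ATP luminescence gives the viability signal. Tetraoctylammonium bromide serves as positive control.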

[11] = Cell Viability - LYMP2-006 (AID 978); also: % is scaled to controls: 0 for no effect and ±100 for the full control effect; nearly all actives have a fitted effect of over 60% in size
Summary of the method: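 qHTS, 1536-well; 2500 cells/well, 5 hr 37 C; cpd 24 hr 37 C; CellTiter-Glo 30 min RT; luminescence. Tetraoctylammonium bromide pos. ctrl. AC50 via Hill eqn.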

[12] = Cell Viability - LYMP2-008 (AID 980); also: % is scaled to controls: 0 for no effect and ±100 for the full control effect; nearly all actives have a fitted effect of over 60% in size
Summary of the method: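 Cells seeded at 2500/well and rested 5 hr at 37 C; compounds added over a concentration range and incubated 24 hr at 37 C; CellTiter-Glo added, 30 min at room temperature; luminescence read and AC50 fitted with Hill model.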

[13] = Cell Viability - LYMP2-012 (AID 982)
[14] = Cell Viability - LYMP2-020 (AID 986)
Summary of the method: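 Seed 2500 cells per well and incubate 5 hr at 37 C. Add compounds at a concentration series and incubate 24 hr at 37 C. Add CellTiter-Glo, wait 30 min at RT, read luminescence, and fit a Hill curve for AC50.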

[15] = Cell Viability - LYMP2-022 (AID 987)
Summary of the method: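 Cells were seeded at 2500 per well, rested 5 hr at 37 C, and treated with titrated compounds for 24 hr at 37 C. Cellular ATP was then quantified by luciferase luminescence, and AC50 values were derived from Hill-modelled concentration-response curves.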

[16] = Cell Viability - LYMP2-026 (AID 989); also: % is scaled to controls: 0 for no effect and ±100 for the full control effect; nearly all actives have a fitted effect of over 50% in size
Summary of the method: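 Cells are seeded at 2500 per well and held 5 hr at 37 C. Compounds are added in concentration series for 24 hr, then CellTiter-Glo reagent is applied and luminescence read.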

[17] = Cell Viability - LYMP1-002 - Assay at 40 hr (AID 994);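 also: 0% = DMSO only and full inhibition = 92 µM tetraoctylammonium bromide; nearly all actives have a fitted effect of over 60% in size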
Summary of the method: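 Cells are plated at 2500 per well and rested 5 hr at 37 C. Compounds are added and incubated 40 hr at 37 C. CellTiter-Glo reagent is added for 30 min at room temperature before luminescence is read.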

[18] = qHTS assay for small molecule agonists of retinoid X receptor alpha signaling (AID 588544; calls by dose curve;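 as to activation: 0% = DMSO basal wells and 100% = reference agonist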); conditions: HEK293T RXRa-UAS-bla, beta-lactamase reporter, 18 h; 530 nm emission
[19] = molecular target: Retinoic acid receptor RXR-alpha (Homo sapiens) (UniProt P19793); assay: as above
[20] = molecular target: Tumor necrosis factor (Homo sapiens) (UniProt P01375); assay: qHTS assay to identify small molecules that stimulate Tumor Necrosis Factor-alpha (TNF-alpha) secretion (AID 651757; active = well fitted curve in the direction sought with a large enough effect in the signal ratio; the % refers to the signal ratio; also: 0% is about no effect)
Summary of the method: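 Human monocytic THP-1 cells are plated, treated with compound and held at 37 C for 17 hrs. Labeled anti-TNF-alpha antibody mixture is then added; after 3 hr at room temperature, TR-FRET signal reports secreted TNF-alpha.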

Chain of Tumor necrosis factor (Homo sapiens) (P01375 whole entry, looked up): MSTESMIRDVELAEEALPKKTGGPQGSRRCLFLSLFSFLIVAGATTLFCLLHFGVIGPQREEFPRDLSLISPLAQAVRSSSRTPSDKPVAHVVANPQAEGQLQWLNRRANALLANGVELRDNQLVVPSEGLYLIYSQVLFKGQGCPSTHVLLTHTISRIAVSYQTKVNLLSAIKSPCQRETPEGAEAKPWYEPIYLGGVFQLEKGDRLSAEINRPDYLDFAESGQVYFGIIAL
Chain of Retinoic acid receptor RXR-alpha (Homo sapiens) (P19793 whole entry, looked up): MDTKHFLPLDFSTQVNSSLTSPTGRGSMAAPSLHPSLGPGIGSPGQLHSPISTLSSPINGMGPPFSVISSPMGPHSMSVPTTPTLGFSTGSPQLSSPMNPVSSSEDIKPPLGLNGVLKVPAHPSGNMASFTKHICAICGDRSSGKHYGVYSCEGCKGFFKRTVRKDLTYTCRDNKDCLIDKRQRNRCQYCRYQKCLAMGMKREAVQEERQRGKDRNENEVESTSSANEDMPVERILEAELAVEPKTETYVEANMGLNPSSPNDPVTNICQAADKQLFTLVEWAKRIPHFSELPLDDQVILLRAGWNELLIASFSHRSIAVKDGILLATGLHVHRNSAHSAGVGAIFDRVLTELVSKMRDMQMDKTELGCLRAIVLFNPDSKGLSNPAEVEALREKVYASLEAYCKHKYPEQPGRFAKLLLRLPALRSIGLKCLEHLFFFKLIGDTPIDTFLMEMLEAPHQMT

O=[N+]([O-])c1ccc(Cl)c(Cl)c1Cl
3.54%: max response [18]
inactive: Potency [1] | Potency [2] | outcome [3] | caspase-3 activation [4] -0.669% | Potency [5] | Potency [6] | Potency [7] | Potency [8] | Potency [9] | Potency [10] | Potency [11] | Potency [12] | Potency [13] | Potency [14] | Potency [15] | Potency [16] | Potency [17] | outcome [19] | outcome [20]

CC(C)CON=O
inactive: Potency [1] | Potency [2] | outcome [3] | caspase-3 activation [4] 0.719% | Potency [5] | Potency [6] | Potency [7] | Potency [8] | Potency [9] | Potency [10] | Potency [11] | Potency [12] | Potency [13] | Potency [14] | Potency [15] | Potency [16] | Potency [17] | outcome [19] | outcome [20]
6.03%: max response [18]

CCCCOC(=O)c1ccccc1N
inactive: Potency [1] | Potency [2] | outcome [3] | caspase-3 activation [4] 0.422% | Potency [5] | Potency [6] | Potency [7] | Potency [8] | Potency [9] | Potency [10] | Potency [11] | Potency [12] | Potency [13] | Potency [14] | Potency [15] | Potency [16] | Potency [17] | outcome [19] | outcome [20]
-10.9%: max response [18]

O=Cc1ccc2c(c1)OCO2
inactive: Potency [1] | Potency [2] | outcome [3] | caspase-3 activation [4] 0.153% | Potency [5] | Potency [6] | Potency [7] | Potency [8] | Potency [9] | Potency [10] | Potency [11] | Potency [12] | Potency [13] | Potency [14] | Potency [15] | Potency [16] | Potency [17] | outcome [19] | outcome [20]
19.3%: max response [18]

ClC(Br)Br
inactive: Potency [1] | Potency [2] | outcome [3] | caspase-3 activation [4] -0.91% | Potency [5] | Potency [6] | Potency [7] | Potency [8] | Potency [9] | Potency [10] | Potency [11] | Potency [12] | Potency [13] | Potency [14] | Potency [15] | Potency [16] | Potency [17] | outcome [19] | outcome [20]
-3.88%: max response [18]

CCNCC
-7.47%: max response [18]
inactive: Potency [1] | Potency [2] | outcome [3] | caspase-3 activation [4] 1.2% | Potency [5] | Potency [6] | Potency [7] | Potency [8] | Potency [9] | Potency [10] | Potency [11] | Potency [12] | Potency [13] | Potency [14] | Potency [15] | Potency [16] | Potency [17] | outcome [19] | outcome [20]

ClCCOCOCCCl
-19.5%: max response [18]
inactive: Potency [1] | Potency [2] | outcome [3] | caspase-3 activation [4] -1.31% | Potency [5] | Potency [6] | Potency [7] | Potency [8] | Potency [9] | Potency [10] | Potency [11] | Potency [12] | Potency [13] | Potency [14] | Potency [15] | Potency [16] | Potency [17] | outcome [19] | outcome [20]

Cc1cnc[nH]1
inactive: Potency [1] | Potency [2] | outcome [3] | caspase-3 activation [4] -0.172% | Potency [5] | Potency [6] | Potency [7] | Potency [8] | Potency [9] | Potency [10] | Potency [11] | Potency [12] | Potency [13] | Potency [14] | Potency [15] | Potency [16] | outcome [19] | outcome [20]
2.59%: max response [18]
